This passage reports growth results from PubChem BioAssay (NCI).

Compounds without any hit were thinned out: in the full panel of roughly 83,000, 20% have a hit.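 The test compound was applied at a single concentration to cells in 96-well plates for 48 hours, and percent growth was recorded.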 Unmarked numbers belong to inactive results. Activity calls are given as the source filed them. How the source made its calls: active means growth percent below 10; inactive means the rest.

The first experiment concerns MALME-3M melanoma. Kind of experiment: NCI-60 one-dose screen, 48 h (100 = growth as untreated, 0 = no growth, -100 = all killed). To be noted: 10 µM unless noted.
Consider `COc1ccc(C2=Nc3c(N)ncnc3NC(c3ccc4c(c3)OCO4)C2)cc1` (stereo unspecified), for which the growth was 105%.
For `COc1ccc2occ(C3=C(c4c[nH]c5ccccc45)C(=O)N(O)C3=O)c2c1`, the growth was 112%.
On the same count and under the same terms, then `NCCCNc1nc2ccccc2c2c(=O)c3cccc(Cl)c3sc12`, with 41.6%; and `O=c1c2cc(F)ccc2sc2c(NCCN3CCCCC3)nc3ccccc3c12`, with 58.5%.
On the same count and under the same terms, then `Cc1ccc2c(c1)Sc1c(ccc3ccccc13)N2`, with 90.7%; and `CCCCCCCCCCCCCCCCCCOc1ccc(CC(=O)OCC[N+]2(C)CCCC2)cc1`, with 117%.
Still for that read-out and setting: the result for `CC(=O)OC[C@H]1OC(Sc2sc(C(=O)c3ccc(Br)cc3)c(N)c2-c2nc3ccccc3s2)[C@H](OC(C)=O)[C@@H](OC(C)=O)[C@@H]1OC(C)=O` (stereo partly specified) reads 20%.
For `O=C(O)c1ccc2c(c1)CCC2`, the growth is 106%.
Regarding `COc1ccc(-c2[nH]c(=S)n(C(CC3(C)NCC(=O)N3n3c(-c4ccccc4)cc(C)nc3=S)c3ccc(OC)cc3)c(=O)c2Br)cc1` (stereo unspecified), the growth was 90.2%.
Still for that read-out and setting: then `C[C@H](NC(=O)[C@@H]1CSSC[C@@H](NC(=O)c2nc3ccccc3cc2O)C(=O)NCC(=O)N1C)c1ccccc1`, with 49.9%.
Same read-out and setting: then `CCc1ccccc1-n1c(-c2ccc(Cl)cc2)cc(-c2ccc(Cl)cc2)c(C#N)c1=O`, with 90.8%; and `COCCc1ccc(OCC(O)CNC(C)C)cc1` (stereo unspecified), with 97.5%.
In the case of `COc1ccc(/C=C/c2c(C(=O)/C=C/c3cccs3)c(C)nc3ccccc23)cc1`, the growth was 107%.
In the case of `COc1ccc(-c2nc3c(N)c(CO)c(C)nc3o2)cc1`, the growth is 96.7%.
Regarding `CC(C)C(=O)Nc1n[nH]c2cc(-c3cccc(NS(=O)(=O)C4CC4)c3)ccc12`, the growth is 66.1%.
As to `COc1ccc(-c2nc3ccc4[nH]ncc4c3c3c2CCCC3)cc1B(O)O`, the growth is 75%.
The same measure, in the same setting: then `COc1cc(OC)cc(C2CC(=O)Nc3c2c(C)nn3-c2nc3ccccc3[nH]2)c1` (stereo unspecified), with 38.3%; and `CCOC(=O)c1c2ncccc2n2c(=O)n(-c3ccccc3C)nnc12`, with 145%; and `CCN(CCNc1ccc(C)c2sc3ccccc3c(=O)c12)CC(C)(C)O`, with 89.1%.
In the case of `CCCCNC(=O)Oc1ccc2c(=O)c3sc4c(=O)c5ccccc5c(=O)c4c3c(=O)c2c1`, the growth is -98% (active).
Take `O=C(NCCCNc1cc(-c2cn(-c3ccccc3)nc2-c2cccc(O)c2)ccn1)c1ccc(F)cc1`: the growth is -12.1% (active).
On the same count and under the same terms, the result for `CC(C)=C[C@@H]1c2c(c3ccccc3n(C)c2=O)O[C@H]2c3c(c4ccccc4n(C)c3=O)OC(C)(C)[C@@H]12` reads 99.4%; that for `CCN1CCN(c2nc(C)cc(NCc3cc(Nc4ccnc5cc(Cl)ccc45)ccc3F)n2)CC1`, -69% (active); that for `COc1ccc2c(c1)O/C(=C\c1cccc(OCC(=O)Nc3nc4ccccc4s3)c1)C2=O`, -43.8% (active).
Regarding `Cc1nn(-c2ccccc2)c(Oc2ccc(Cl)cc2)c1/C=N\N=c1/sc2ccccc2n1C`, the growth is 98.2%.
Still for that read-out and setting: the result for `COc1cc(C2NC(=O)c3ccccc3N2)ccc1OCCCCCOc1c(OC)cc(C2=NOC(c3cc(OC)c(OC)c(OC)c3)C2)cc1OC` (stereo unspecified) reads 53.9%; that for `COc1cc(C2CC(=O)Nc3c2c(C)nn3-c2nc3ccccc3[nH]2)c(OC)c(OC)c1OC` (stereo unspecified), 55.1%.
Consider `CC1(C)OC2C(CO[Si](C)(C)C(C)(C)C)OC(n3c(I)c(C#C[Si](C)(C)C)c(=O)[nH]c3=O)C2O1` (stereo unspecified), for which the growth was 109%.
As to `CC(=O)N1C(=S)NC(=O)C1Cn1c(-c2ccccc2)nc2ccccc21` (stereo unspecified), the growth was 101%.
The same measure, in the same setting: then `COCN1CCC2N(COC)CCC3N(COC)CCC1N23` (stereo unspecified), with 134%; and `C=CC(=O)Nc1cccc(Oc2nccc(Nc3nnc(C4CC4)s3)n2)c1`, with 111%; and `COc1ccc(N=Nc2ccc(O)c(=O)cc2)cc1`, with 9.91% (active).
Still for that read-out and setting: the result for `C=C1C(=O)O[C@H]2[C@H]1CC/C(COC(=O)C(=O)c1cn(C)c3ccc(OC)cc13)=C\CC[C@@]1(C)O[C@@H]21` reads -74.8% (active); that for `COc1cccc(-c2nn(-c3ccccc3)cc2-c2ccnc(NCCNC(=O)Nc3ccccc3)c2)c1`, 77.8%; that for `COC(=O)[C@]12CC[C@@H](C)[C@H](C)[C@@H]1C1=CC[C@@H]3[C@@]4(C)C(C=O)=C[C@@](C)(COC(C)=O)[C@@H]4[C@H](O)C[C@@]3(C)[C@]1(C)CC2`, -79.2% (active).
Same read-out and setting: then `O=C(Nc1cccc(Cl)c1)c1cc(N=Nc2ccc([N+](=O)[O-])cc2Cl)ccc1O`, with 43.7%.
Turning to `COc1ccc(C2c3ccc4ccccc4c3Oc3nc(C)[nH]c(=O)c32)cc1` (stereo unspecified), the growth was 97%.
Same read-out and setting: then `COC(=O)c1ccc(C2Nc3ccc(S(=O)(=O)Nc4ccc(C)c(C)c4)cc3C3OCCC23)cc1` (stereo unspecified), with 77.4%.

The test system of a further experiment is MDA-MB-231 breast. The description is as above. To be noted: 10 µM unless noted.
In the case of `COc1ccc(C2=Nc3c(N)ncnc3NC(c3ccc4c(c3)OCO4)C2)cc1` (stereo unspecified), the growth was 73.9%.
Same read-out and setting: then `COc1ccc2occ(C3=C(c4c[nH]c5ccccc45)C(=O)N(O)C3=O)c2c1`, with 69%.
`NCCCNc1nc2ccccc2c2c(=O)c3cccc(Cl)c3sc12`: the growth was -18.3% (active).
As for `O=c1c2cc(F)ccc2sc2c(NCCN3CCCCC3)nc3ccccc3c12`, the growth is 35.5%.
On the same count and under the same terms, the result for `Cc1ccc2c(c1)Sc1c(ccc3ccccc13)N2` reads 50.6%; that for `CCCCCCCCCCCCCCCCCCOc1ccc(CC(=O)OCC[N+]2(C)CCCC2)cc1`, 111%; that for `CC(=O)OC[C@H]1OC(Sc2sc(C(=O)c3ccc(Br)cc3)c(N)c2-c2nc3ccccc3s2)[C@H](OC(C)=O)[C@@H](OC(C)=O)[C@@H]1OC(C)=O` (stereo partly specified), 10.4%.
Consider `O=C(O)c1ccc2c(c1)CCC2`, for which the growth is 117%.
Still for that read-out and setting: then `COc1ccc(-c2[nH]c(=S)n(C(CC3(C)NCC(=O)N3n3c(-c4ccccc4)cc(C)nc3=S)c3ccc(OC)cc3)c(=O)c2Br)cc1` (stereo unspecified), with 79.9%.
The same measure, in the same setting: the result for `C[C@H](NC(=O)[C@@H]1CSSC[C@@H](NC(=O)c2nc3ccccc3cc2O)C(=O)NCC(=O)N1C)c1ccccc1` reads -39.5% (active).
Same read-out and setting: then `CCc1ccccc1-n1c(-c2ccc(Cl)cc2)cc(-c2ccc(Cl)cc2)c(C#N)c1=O`, with 101%; and `COCCc1ccc(OCC(O)CNC(C)C)cc1` (stereo unspecified), with 101%.
In the case of `COc1ccc(/C=C/c2c(C(=O)/C=C/c3cccs3)c(C)nc3ccccc23)cc1`, the growth was 78.2%.
Take `COc1ccc(-c2nc3c(N)c(CO)c(C)nc3o2)cc1`: the growth is 111%.
Still for that read-out and setting: the result for `CC(C)C(=O)Nc1n[nH]c2cc(-c3cccc(NS(=O)(=O)C4CC4)c3)ccc12` reads 58.4%; that for `COc1ccc(-c2nc3ccc4[nH]ncc4c3c3c2CCCC3)cc1B(O)O`, 69.3%; that for `COc1cc(OC)cc(C2CC(=O)Nc3c2c(C)nn3-c2nc3ccccc3[nH]2)c1` (stereo unspecified), 16.5%.
On the same count and under the same terms, then `CCOC(=O)c1c2ncccc2n2c(=O)n(-c3ccccc3C)nnc12`, with 104%; and `CCN(CCNc1ccc(C)c2sc3ccccc3c(=O)c12)CC(C)(C)O`, with 78%.
Turning to `CCCCNC(=O)Oc1ccc2c(=O)c3sc4c(=O)c5ccccc5c(=O)c4c3c(=O)c2c1`, the growth was -22.2% (active).
The same measure, in the same setting: the result for `O=C(NCCCNc1cc(-c2cn(-c3ccccc3)nc2-c2cccc(O)c2)ccn1)c1ccc(F)cc1` reads -13.6% (active).
As to `CC(C)=C[C@@H]1c2c(c3ccccc3n(C)c2=O)O[C@H]2c3c(c4ccccc4n(C)c3=O)OC(C)(C)[C@@H]12`, the growth is 85.8%.
Consider `CCN1CCN(c2nc(C)cc(NCc3cc(Nc4ccnc5cc(Cl)ccc45)ccc3F)n2)CC1`, for which the growth is -31.1% (active).
Same read-out and setting: then `COc1ccc2c(c1)O/C(=C\c1cccc(OCC(=O)Nc3nc4ccccc4s3)c1)C2=O`, with 74.8%.
Still for that read-out and setting: the result for `Cc1nn(-c2ccccc2)c(Oc2ccc(Cl)cc2)c1/C=N\N=c1/sc2ccccc2n1C` reads 79%.
Regarding `COc1cc(C2NC(=O)c3ccccc3N2)ccc1OCCCCCOc1c(OC)cc(C2=NOC(c3cc(OC)c(OC)c(OC)c3)C2)cc1OC` (stereo unspecified), the growth is 82.5%.
Still for that read-out and setting: the result for `COc1cc(C2CC(=O)Nc3c2c(C)nn3-c2nc3ccccc3[nH]2)c(OC)c(OC)c1OC` (stereo unspecified) reads 72.3%.
As to `CC1(C)OC2C(CO[Si](C)(C)C(C)(C)C)OC(n3c(I)c(C#C[Si](C)(C)C)c(=O)[nH]c3=O)C2O1` (stereo unspecified), the growth was 98%.
Same read-out and setting: then `CC(=O)N1C(=S)NC(=O)C1Cn1c(-c2ccccc2)nc2ccccc21` (stereo unspecified), with 90.4%; and `COCN1CCC2N(COC)CCC3N(COC)CCC1N23` (stereo unspecified), with 94.1%; and `C=CC(=O)Nc1cccc(Oc2nccc(Nc3nnc(C4CC4)s3)n2)c1`, with 67.1%.
The same measure, in the same setting: then `COc1ccc(N=Nc2ccc(O)c(=O)cc2)cc1`, with 17.5%; and `C=C1C(=O)O[C@H]2[C@H]1CC/C(COC(=O)C(=O)c1cn(C)c3ccc(OC)cc13)=C\CC[C@@]1(C)O[C@@H]21`, with -58.4% (active).
On the same count and under the same terms, then `COc1cccc(-c2nn(-c3ccccc3)cc2-c2ccnc(NCCNC(=O)Nc3ccccc3)c2)c1`, with 47.9%; and `COC(=O)[C@]12CC[C@@H](C)[C@H](C)[C@@H]1C1=CC[C@@H]3[C@@]4(C)C(C=O)=C[C@@](C)(COC(C)=O)[C@@H]4[C@H](O)C[C@@]3(C)[C@]1(C)CC2`, with -39.2% (active).
Turning to `O=C(Nc1cccc(Cl)c1)c1cc(N=Nc2ccc([N+](=O)[O-])cc2Cl)ccc1O`, the growth is 64.1%.
For `COc1ccc(C2c3ccc4ccccc4c3Oc3nc(C)[nH]c(=O)c32)cc1` (stereo unspecified), the growth is 93.6%.
`COC(=O)c1ccc(C2Nc3ccc(S(=O)(=O)Nc4ccc(C)c(C)c4)cc3C3OCCC23)cc1` (stereo unspecified): the growth is 83.9%.
